# Measured values published in the supplement of paper PMC11417369.
# Whole data set: some 25,000 sequences, median “ln(normalized median fluorescence intensity)” near 7.1, cut for the highest 2% near 10. The sample as a whole holds a higher share of the highest values than the screen did.
# Test system: PfSIP2 AP2 domain 1 (GST-tagged)
# Assay: gcPBM binding intensity (ln(normalized median fluorescence intensity)); higher = stronger DNA binding
# Outline: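 An Agilent 4 × 180k array of primer-extended double-stranded 36-bp intergenic genomic probes, with negative controls, was incubated for 1 h with GST-tagged P. falciparum DNA-binding domains expressed in E. coli. Alexa488 anti-GST antibody detected bound protein, scanned at 488 nm. Binding intensity is the highest Masliner-normalised natural-log median intensity across replicate spots of either probe orientation.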
row,Sequence,gcPBM binding intensity (ln)
1,AGGTGTATCATAAAATGTACATACATACATACATAA [XGTACX_site4479],7.02
2,GCCAATAAAGATGTGGTGCATTATATATATATATAT,10.6
3,GTGTATTTTCTGCGCACACACATGCAAAAAGAAATA [CACACA_site1148],8.26
4,TTTTGTTTATTATGATTCAAAATGATTTTATCTTTG [TGCATGCA_negctrl_site425],6.71
5,AAAAGACATTTTTTTTTATAAATACACACGTACGTG [TGCATGCA_negctrl_site281],6.95
6,TCAGGAATATAAAGTGCACACATAATTTGGGGGCAA [CACACA_site7974],11.2
7,TTTTTATTTTTTCAGTGTACATTTAAATTATCTTAT [XGTACX_site3905],6.98
8,ATTTTTTTTTTTTTATGTACATATTAAAAAAAATAT [XGTACX_site1829],7.01
9,GATAATCAGAATGGGGTGCAAAGAAAAAAAAAAAAA,11.3
10,TTTTCTAAATAAATAGTGCATTTATTATATATACAT [GTGCAC_site9766],9.15
11,ATATATATATTTATAGTGCATTTATATTAAAATATC [GTGCAC_site9818],8.92
12,TATCCCCTTGTCCATATTAATTGTGACATCATATAT [XGTACX_negctrl_site9],7.09
13,TTGCATTAATTTATGTGTACATATAAATTTTTATTT [XGTACX_site3060],7.41
14,TTTATAAAATATCTTTCACACATTACTATGTATTAT [CACACA_site5148],6.83
15,TAGAATAAGATAGATATACACACCATTATAAATATA [CACACA_site2500],6.78
16,ATACATATTAACAAGGTGCAAATGGATTTCATAAAA [GTGCAC_site9775],10.7
17,GACATATAAATATACACACATACGTAAGTATATTAA [CACACA_site1790],6.91
18,TATATAACATATGGGACACACATGCAACTGTTATAT [CACACA_site3792],7.19
19,TATATTATTAATTAAGCACACATTATTTTTATAATA [CACACA_site3982],6.89
20,AATATTCATATGCAGGTGCATTAATTTTTATTAATT,10.4
21,TTTTTTATGCTAACTTCTTTTTCCTTATAAAATTGG [TGCATGCA_negctrl_site598],7.06
22,AAAAGGAACGGACACACACACATATATATATATATA [CACACA_site5894],9.31
23,AACATTTTAAATTATACACACATTTTGAATATATAT [CACACA_site3470],7.2
24,ATGGATTATACGTGCACACATATATACCAATAAATA [CACACA_site4524],10.5

row,Sequence,gcPBM binding intensity (ln)
1,TTTTTTTTTAAGCAAAGGAAATCAAAATAAAAATAT [CACACA_negctrl_site719],7.08
2,AACAAAGAAAATACATGTACAAAAAATATTAACGAA [XGTACX_site287],7.22
3,ATATATATATAGTGCACACTTAAGAATATAAAGAGG [CACACA_site1151],10.1
4,GAAATTTCCCATATTACACACATACTATGATATATA [CACACA_site5987],7.12
5,TATGTATGTGCTTGTGCGCACCGATAATATAGCCAA,9.96
6,GCATATTTTATAATTTTACACACCATATAAAATAAT [CACACA_site8904],7.2
7,TATATTTATATCATCACACATTTTTTTTTTCTTTTT [CACACA_site6150],6.58
8,CGTTATATAATAAAGGTGCATAGATATATCATTATA [GTGCAC_site9774],10.5
9,CACCCTTTACACAAGGTGCATACTTTATTATATTTT [GTGCAC_site9778],10.6
10,AGGATATAAAGTTGTGCATGTCAAGTGCACCGTATT [TGCATGCA_site451],12.2
11,TATATATATATATATGTGCACATTTTATTAAAATGT,9.6
12,CTCATAGTTGGGTGCACACAAAAAATTAAAAAAATA [CACACA_site3032],12.3
13,TAATATAATGATGCAGTGCATATGTTAAAATGAAAA,8.72
14,AAAGAAATAAGGTGCACACATATACAGATATATATA [CACACA_site4399],11.9
15,AAAAAAAAAAAACACACACACACACCCAAATATATA [CACACA_site150],7.14
16,CATGTATGTACCATGGTGCAACAATATTTTTAACAA [GTGCAC_site9597],10.6
17,TTTGTTCTTTTTGAAGTGCACTGAAATATAACAAAA,10.7
18,TATAACACACAATGATGTACATTACATTATTTTTTA [XGTACX_site2076],7.06
19,AATAATAATAGAAACACACACACATTTTTAAGAATA [CACACA_site6692],6.74
20,TATATTATAGGTTGTGTACACATATTATATAGTACT [CACACA_site4583],7.16
21,TATTAAATTTATCGGAGTACATTTAAATGTATATAC [XGTACX_site7975],7.13
22,CCAATGTTTTCTTGTGTACACATCATTAAAGAAAAA [CACACA_site5300],7.96
23,ATATATTTAAAAAAATGTACAAATCATAAATGCAAG [XGTACX_site4230],7.07
